Reference: the supplement of paper PMC7411054
Counter-ions that a name gives are not always drawn.

What follows are compounds tested on WPMY1-ACTB-RAB5A (assay: phenotypically active (imaging signature differs from DMSO and reproducible) at any of 0.3-9 uM (binary (1 = active, 0 = inactive)); higher = active). Details: treatment time: 24 h.
In short: (§1)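 Phenotypic activity depended on meeting both a deviation and a reproducibility criterion. The fifteen gene-edited A549, HepG2 and WPMY1 reporter lines were treated at 0.3, 1, 3 or 9 µM for 24 h, four wells each, then imaged live with features normalised to solvent control wells. Deviation required ≥3 of 4 wells past the 95th percentile of control Euclidean distances, and reproducibility a median replicate Pearson correlation above the 95th percentile of non-replicates.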

Phenotypically active, active:
COc1cc2c(NC3CCN(C(C)C)CC3)nc(N3CCC(F)(F)CC3)nc2cc1OCCCN1CCCC1 1
CC(=O)c1c(C)c2cnc(Nc3ccc(N4CCNCC4)cn3)nc2n(C2CCCC2)c1=O 1
CN1c2ccccc2C(=O)N2CCc3c([nH]c4ccccc34)[C@H]21 [Evodiamine] 1
CO[C@H]1C=CC=C(C)C(=O)NC2=CC(=O)C(NCCN(C)C)=C(C[C@@H](C)C[C@H](OC)[C@H](O)[C@@H](C)C=C(C)[C@@H]1OC(N)=O)C2=O [17-DMAG hydrochloride] 1
Cc1noc(C)c1-c1cc(O)cc(C(O)c2ccccc2)c1 (centres undefined) 1
O=C(Nc1ccc(-c2ccnc(Nc3ccc(N4CCOCC4)cc3)n2)cc1)[C@@H]1CCCN1 1
NC1(C(=O)N[C@@H](CCO)c2ccc(Cl)cc2)CCN(c2ncnc3[nH]ccc23)CC1 1
NC(=O)Nc1cc(-c2cccc(F)c2)sc1C(=O)N[C@H]1CCCNC1 [AZD 7762 hydrochloride] 1
COc1cc2nc(-c3cc(F)ccc3O)nc(N[C@@H]3CNC[C@H]3C(C)(C)O)c2cc1OC 1
Cc1c[nH]c2nccc(Oc3c(F)cc(Nc4cc(Cl)nc(N)n4)cc3F)c12 1
C[C@H]1[C@H]2CC[C@H]3[C@@H]4CC=C5C[C@@H](N(C)C)CC[C@]5(C)[C@H]4CC[C@]23CN1C [Conessine] 1
CON(C)C(=O)N1N=C(c2cc(F)ccc2F)S[C@@]1(CCCN)c1ccccc1 [ARRY 520 trifluoroacetate] 1
CC[C@H](CO)Nc1nc(NCc2ccc(-c3ccccn3)cc2)c2ncn(C(C)C)c2n1 1
Oc1cccc(-c2nc(N3CCOCC3)c3oc4ncccc4c3n2)c1 [PI 103 hydrochloride] 1
COc1cc(/C=C/c2ccc(OC)cc2OC)cc(OC)c1 1
COc1cc2c(cc1-c1c(C)noc1C)ncc1[nH]c(=O)n([C@H](C)c3ccccn3)c12 [I-BET 151 dihydrochloride] 1
COc1cccc(-c2cc(F)ccc2[C@H]2Cc3nc(N)nc(C)c3C(=O)N2)n1 1
COc1cc(C(=O)NC2CCN(C)CC2)c(F)cc1Nc1ncc2c(n1)N(C1CCCC1)CC(F)(F)C(=O)N2C [TAK 960 hydrochloride] 1
CC[C@]1(O)C[C@@H]2CN(CCc3c([nH]c4ccccc34)[C@@](C(=O)OC)(c3cc4c(cc3OC)N(C=O)[C@H]3[C@@](O)(C(=O)OC)[C@H](OC(C)=O)[C@]5(CC)C=CCN6CC[C@]43[C@@H]65)C2)C1 [vincristine] 1
OC[C@H]1O[C@@H](n2cnc3c(NCc4ccco4)ncnc32)[C@H](O)[C@@H]1O [Kinetin riboside] 1
N#Cc1c(C2CCNCC2)cc(-c2c(O)cccc2OCC2CC2)nc1N 1
C=CC(=O)Nc1cccc(Nc2nc(Nc3ccc(OCCOC)cc3)ncc2F)c1 1
COc1cc(N2CCC(N3CCN(C)CC3)CC2)ccc1Nc1ncnc(Nc2ccccc2S(=O)(=O)C(C)C)n1 1
Fc1ccccc1CNCc1ccc(-c2ccnc3[nH]ccc23)cc1 [OXA 06 dihydrochloride] 1
C[C@H]1COCCN1c1cc(C2(S(=O)(=O)C3CC3)CC2)nc(-c2ccc(NC(=S)NCCO)cc2)n1 1

What follows are compounds tested on WPMY1-CANX-COX4 in the same assay as above. Details: treatment time: 24 h.
In short: as §1

Phenotypically active, active:
Nc1nc(Cl)nc2c1ncn2[C@@H]1O[C@H](CO)[C@@H](O)[C@@H]1F [clofarabine] 1
Cc1nc(Nc2ncc(C(=O)Nc3c(C)cccc3Cl)s2)cc(N2CCN(CCO)CC2)n1 [dasatinib] 1
O=C(NCc1cccc(O)c1)Nc1nc(-c2ccncc2)cs1 [RKI 1447 dihydrochloride] 1
CC(C)n1nc(-c2cc3cc(O)ccc3[nH]2)c2c(N)ncnc21 1
COc1ccc(-c2ccc3ncc4c(c3c2)n(-c2ccc(N3CCNCC3)c(C(F)(F)F)c2)c(=O)n4C)cn1 1
CC(C)(C)c1cnc(CSc2cnc(NC(=O)C3CCNCC3)s2)o1 1
O=C(O)c1ccc(Nc2ncc3c(n2)-c2ccc(Cl)cc2C(c2c(F)cccc2F)=NC3)cc1 1
COc1ccc(S(=O)(=O)N(C(C)=O)c2ccccc2/C=C/c2cc[n+]([O-])cc2)cc1 1
CC(C)(C)Nc1nc(Nc2ccc(C(N)=O)cc2)cc(N)c1C#N 1
Nc1cccc(-c2cc3c(Oc4cccc(O)c4)ncnc3[nH]2)c1 1
c1ccc2c(c1)Cc1c(Nc3ccc4c(c3)OCCO4)n[nH]c1-2 1
Cc1c(NC(=O)OC[C@@H]2COCCN2)cn2ncnc(Nc3ccc4c(cnn4Cc4cccc(F)c4)c3)c12 1
CCC(=O)N1CCN(c2ccc(-n3c(=O)ccc4cnc5ccc(-c6cnc7ccccc7c6)cc5c43)cc2C(F)(F)F)CC1 [Torin 1] 1
COc1c(Nc2cc(C)[nH]n2)nc(Sc2ccc(S(=O)(=O)Cc3cccc([N+](=O)[O-])c3F)cc2F)nc1N1CCOCC1 [Centrinone] 1
COc1cc2c(NC3CCN(C(C)C)CC3)nc(N3CCC(F)(F)CC3)nc2cc1OCCCN1CCCC1 1
CC(=O)c1c(C)c2cnc(Nc3ccc(N4CCNCC4)cn3)nc2n(C2CCCC2)c1=O 1
CN1c2ccccc2C(=O)N2CCc3c([nH]c4ccccc34)[C@H]21 [Evodiamine] 1
CO[C@H]1C=CC=C(C)C(=O)NC2=CC(=O)C(NCCN(C)C)=C(C[C@@H](C)C[C@H](OC)[C@H](O)[C@@H](C)C=C(C)[C@@H]1OC(N)=O)C2=O [17-DMAG hydrochloride] 1
Cc1noc(C)c1-c1cc(O)cc(C(O)c2ccccc2)c1 (centres undefined) 1
O=C(Nc1ccc(-c2ccnc(Nc3ccc(N4CCOCC4)cc3)n2)cc1)[C@@H]1CCCN1 1
NC1(C(=O)N[C@@H](CCO)c2ccc(Cl)cc2)CCN(c2ncnc3[nH]ccc23)CC1 1
NC(=O)Nc1cc(-c2cccc(F)c2)sc1C(=O)N[C@H]1CCCNC1 [AZD 7762 hydrochloride] 1
COc1cc2nc(-c3cc(F)ccc3O)nc(N[C@@H]3CNC[C@H]3C(C)(C)O)c2cc1OC 1
Cc1c[nH]c2nccc(Oc3c(F)cc(Nc4cc(Cl)nc(N)n4)cc3F)c12 1
C[C@H]1[C@H]2CC[C@H]3[C@@H]4CC=C5C[C@@H](N(C)C)CC[C@]5(C)[C@H]4CC[C@]23CN1C [Conessine] 1
CON(C)C(=O)N1N=C(c2cc(F)ccc2F)S[C@@]1(CCCN)c1ccccc1 [ARRY 520 trifluoroacetate] 1
CC[C@H](CO)Nc1nc(NCc2ccc(-c3ccccn3)cc2)c2ncn(C(C)C)c2n1 1
Oc1cccc(-c2nc(N3CCOCC3)c3oc4ncccc4c3n2)c1 [PI 103 hydrochloride] 1
COc1cc(/C=C/c2ccc(OC)cc2OC)cc(OC)c1 1
COc1cc2c(cc1-c1c(C)noc1C)ncc1[nH]c(=O)n([C@H](C)c3ccccn3)c12 [I-BET 151 dihydrochloride] 1
COc1cccc(-c2cc(F)ccc2[C@H]2Cc3nc(N)nc(C)c3C(=O)N2)n1 1
COc1cc(C(=O)NC2CCN(C)CC2)c(F)cc1Nc1ncc2c(n1)N(C1CCCC1)CC(F)(F)C(=O)N2C [TAK 960 hydrochloride] 1
CC[C@]1(O)C[C@@H]2CN(CCc3c([nH]c4ccccc34)[C@@](C(=O)OC)(c3cc4c(cc3OC)N(C=O)[C@H]3[C@@](O)(C(=O)OC)[C@H](OC(C)=O)[C@]5(CC)C=CCN6CC[C@]43[C@@H]65)C2)C1 [vincristine] 1
OC[C@H]1O[C@@H](n2cnc3c(NCc4ccco4)ncnc32)[C@H](O)[C@@H]1O [Kinetin riboside] 1
N#Cc1c(C2CCNCC2)cc(-c2c(O)cccc2OCC2CC2)nc1N 1
C=CC(=O)Nc1cccc(Nc2nc(Nc3ccc(OCCOC)cc3)ncc2F)c1 1
COc1cc(N2CCC(N3CCN(C)CC3)CC2)ccc1Nc1ncnc(Nc2ccccc2S(=O)(=O)C(C)C)n1 1
Fc1ccccc1CNCc1ccc(-c2ccnc3[nH]ccc23)cc1 [OXA 06 dihydrochloride] 1
C[C@H]1COCCN1c1cc(C2(S(=O)(=O)C3CC3)CC2)nc(-c2ccc(NC(=S)NCCO)cc2)n1 1
